PubChem BioAssay (EPA / NIEHS)
Records with an inconclusive call do not appear. Active and inactive are the calls of the source. Rule for the calls: active = hit-call score of the fitted dose curve at least 0.9, where 1 is the maximum; inconclusive = response in the unintended direction; inactive = score below 0.9.

read-out: Broad substrate specificity ATP-binding cassette transporter ABCG2 (Homo sapiens) (UniProt Q9UNQ0); test: CLD_ABCG2_24hr: CellzDirect (CLD) Gene Expression Assay for ABC Transporter (ABCG2) at 24 hours (AID 2283685)
Procedure: CLD_24hr is a cell-based, multiplexed-readout assay that uses hepatocyte, a human liver primary cell, with measurements taken at 24 hours after chemical dosing in a 96-well plate.CLD_ABCG2_24hr is one of 16 assay component(s) measured or calculated from the CLD_24hr assay. It is designed to make measurements of mRNA induction, a form of inducible reporter, as detected with chemiluminescence signals by Quantitative Nuclease Protection Assay (qNPA) technology.Data from the assay component CLD_ABCG2_24hr was analyzed at the endpoint, CLD_ABCG2_24hr, in the positive analysis fitting direction relative to DMSO as the negative control and baseline of activity. Using a type of inducible reporter, gain-of-signal activity can be used to understand changes in the reporter gene as they relate to the gene ABCG2. Furthermore, this assay endpoint can be referred to as a primary readout. To generalize the intended target to other relatable targets, this assay endpoint is annotated to the transporter intended target family, where subfamily is ABC transporter.
Human hepatocyte cultures were treated daily for two consecutive days with fresh dosing solutions containing appropriate concentrations of the 320 ToxCast chemicals (chemical identities were blinded to CellzDirect and other ToxCast collaborators), vehicle control (0.2% DMSO), and positive control inducers as summarized in Table 1. Due to the large number of treatment groups and chemicals examined, the ToxCast chemicals were divided into two groups (spanning two independent cultures of hepatocytes from separate donor preparations (Hu778: ToxCast plates 1 and 2; Hu776: ToxCast plates 3 and 4). Each preparation of human hepatocyte cultures was treated with respective vehicle control, medium only control, set of six positive controls/reference chemicals for the five hepatic receptor pathways, and a subset of eight of the ToxCast chemicals (indoxacarb, pyrithiobac-sodium, norflurazon, cyhalofop-butyl, methomyl, thiram, acetochlor, and propiconazole). These replicate data, coupled with internal replicates designed within the blinded ToxCast chemical library, provided additional data to evaluate interindividual differences between hepatocyte preparations and their potential impact on chemical profiles.Cell morphology and integrity were evaluated using phase-contrast microscopy as an indicator of hepatocyte cell health (Tyson & Green, 1987). Cultures for each treatment group (i.e., media, vehicle [0.2% DMSO], positive control inducers [multiple concentrations], and the ToxCast chemicals [multiple concentrations]) were observed and cell morphology was assessed relative to vehicle control cultures at each harvest time point (0, 6, 24, or 48 h). […] Images were evaluated at the conclusion of the study to assess changes in cell integrity and account for the effects of chemical exposure on uncharacteristic changes in concentration-dependent gene expression profiles. The results from these determinations of apparent cytotoxicity were annotated (yes/no) alongside the corresponding qNPA data for reference.At the conclusion of each treatment period, hepatocyte cultures (96-well) were washed with 1 volume of HBSS, lysed by addition of 25 ul ArrayPlate lysis buffer (HTG, Tucson, AZ), and 70 ul/well of Denaturation Oil, denatured by incubation at 95C for 10 min, and frozen at approximately -70C until analysis by nuclease protection assay (qNPA) (Roberts et al., 2007). For qNPA analysis, cell lysates were thawed at 50C for approximately 30 min, qNPA probes were added, and samples were incubated at 95C for 10 min to begin the detection process by denaturing the target RNA, dissociating the duplexes and secondary structure hybridization. At the conclusion of the hybridization period, S1 nuclease reagent was added to each sample to digest all nonprotected nucleotides at 50C for 60-90 min. […]

Chain of Broad substrate specificity ATP-binding cassette transporter ABCG2 (Homo sapiens) (Q9UNQ0 whole entry, looked up): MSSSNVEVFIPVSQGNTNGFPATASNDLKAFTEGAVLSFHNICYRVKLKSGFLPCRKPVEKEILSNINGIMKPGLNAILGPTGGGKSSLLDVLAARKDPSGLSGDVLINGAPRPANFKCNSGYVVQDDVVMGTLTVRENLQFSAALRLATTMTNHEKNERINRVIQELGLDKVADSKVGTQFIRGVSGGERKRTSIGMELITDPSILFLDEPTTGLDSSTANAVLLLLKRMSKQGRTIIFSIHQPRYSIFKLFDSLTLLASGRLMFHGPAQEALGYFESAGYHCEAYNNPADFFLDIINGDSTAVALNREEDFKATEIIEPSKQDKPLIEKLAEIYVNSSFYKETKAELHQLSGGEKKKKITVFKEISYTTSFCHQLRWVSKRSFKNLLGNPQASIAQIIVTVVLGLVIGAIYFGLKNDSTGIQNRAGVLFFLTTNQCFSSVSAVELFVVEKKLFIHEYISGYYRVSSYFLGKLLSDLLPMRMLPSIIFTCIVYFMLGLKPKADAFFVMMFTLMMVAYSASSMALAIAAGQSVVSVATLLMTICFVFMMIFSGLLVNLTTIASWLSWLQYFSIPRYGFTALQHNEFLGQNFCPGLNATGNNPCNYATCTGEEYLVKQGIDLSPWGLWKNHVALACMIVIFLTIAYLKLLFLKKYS

Compound	outcome
CCOC(=O)C(C)OC(=O)c1cc(Oc2ccc(C(F)(F)F)cc2Cl)ccc1[N+](=O)[O-] (stereo not given)	inactive
COc1cc(Cl)c(OC)cc1Cl	inactive
Cc1cnc(C2=NC(C)(C(C)C)C(=O)N2)c(C(=O)O)c1 (stereo not given)	inactive
CC(C)N1C(=O)N(c2ccccc2)CSC1=NC(C)(C)C	inactive
Cc1ccc(N=CN(C)C=Nc2ccc(C)cc2C)c(C)c1	inactive
CC1(C)CON(Cc2ccccc2Cl)C1=O	inactive
CC(C)(C)C(=O)C(Oc1ccc(Cl)cc1)n1cncn1 (stereo not given)	inactive
COCc1cnc(C2=NC(C)(C(C)C)C(=O)N2)c(C(=O)O)c1 (stereo not given)	inactive
CSC(=O)c1c(C(F)F)nc(C(F)(F)F)c(C(=O)SC)c1CC(C)C	inactive
COCC(=O)N(c1c(C)cccc1C)C(C)C(=O)OC (stereo not given)	inactive
N#CN=C1SCCN1Cc1ccc(Cl)nc1	inactive
CO/N=C(/C1=NOCCO1)c1ccccc1Oc1ncnc(Oc2ccccc2Cl)c1F	inactive
Cc1nc(N(C)C)nc(OC(=O)N(C)C)c1C	inactive
C=C(C)CN(CC)c1c([N+](=O)[O-])cc(C(F)(F)F)cc1[N+](=O)[O-]	inactive
CCOc1nc(F)cc2nc(S(=O)(=O)Nc3c(Cl)cccc3Cl)nn12	inactive
COc1ccc(-c2ccccc2)cc1NNC(=O)OC(C)C	inactive
CCOP(=O)(OCC)Oc1nc(Cl)c(Cl)cc1Cl	inactive
CCNC(=O)NC(=O)C(C#N)=NOC	inactive
N#Cc1c(Cl)cccc1Cl	inactive
CCCCC(C#N)(Cn1cncn1)c1ccc(Cl)cc1 (stereo not given)	inactive

Compound	outcome
CCOP(=S)(OCC)Oc1nc(Cl)n(C(C)C)n1	inactive
COCC(C)N(C(=O)CCl)c1c(C)csc1C (stereo not given)	inactive
CCCC(=NOCC)C1=C(O)CC(CC(C)SCC)CC1=O (stereo not given)	inactive
Nc1c(Cl)c(F)nc(OCC(=O)O)c1Cl	inactive
Cn1c(-c2ccccc2)cc(-c2ccccc2)[n+]1C	inactive
CC(C)=CC1C(C(=O)OCc2coc(Cc3ccccc3)c2)C1(C)C (stereo not given)	inactive
COP(=O)(OC)O/C(C)=C/C(=O)N(C)C	inactive
CCCCC(O)(Cn1cncn1)c1ccc(Cl)cc1Cl (stereo not given)	inactive
CN=C=S	inactive
Nc1cnn(-c2ccccc2)c(=O)c1Cl	inactive
COP(=S)(OC)SCn1nnc2ccccc2c1=O	inactive
C=CCOC(=O)C(C)(C)OC(=O)c1cc(-n2c(=O)cc(C(F)(F)F)n(C)c2=O)ccc1Cl	inactive
CC1(C)C(C(=O)OC(C#N)c2cccc(Oc3ccccc3)c2)C1(C)C (stereo not given)	inactive
CCOc1nc(C(Cl)(Cl)Cl)ns1	inactive
CCCN(CC)CC1COC2(CCC(C(C)(C)C)CC2)O1 (stereo not given)	inactive
O=C1C2CC=CCC2C(=O)N1SC(Cl)(Cl)Cl (stereo not given)	inactive
COC(=O)NC(=S)Nc1ccccc1NC(=S)NC(=O)OC	inactive
Cc1c(COC(=O)[C@@H]2[C@H](/C=C(\Cl)C(F)(F)F)C2(C)C)cccc1-c1ccccc1	inactive
CNC(=O)Oc1cccc2ccccc12	inactive
Nc1c(Cl)c(Cl)nc(C(=O)O)c1Cl	inactive
